GLP1R inv ag: inverse agonists of human GLP-1 receptor; AID 624417; P43220; Potency, µM (series often up to 38.3 µM), most hits filed as inhibitors; 410,000 tested, 1.6% active; HEK293 GLP-1R CRE-luciferase, luminescence, 24 h; GLP-1R form is constitutively active; note: nearly all actives have a fitted effect of over 55% in size
Target sequence (P43220 whole entry, looked up): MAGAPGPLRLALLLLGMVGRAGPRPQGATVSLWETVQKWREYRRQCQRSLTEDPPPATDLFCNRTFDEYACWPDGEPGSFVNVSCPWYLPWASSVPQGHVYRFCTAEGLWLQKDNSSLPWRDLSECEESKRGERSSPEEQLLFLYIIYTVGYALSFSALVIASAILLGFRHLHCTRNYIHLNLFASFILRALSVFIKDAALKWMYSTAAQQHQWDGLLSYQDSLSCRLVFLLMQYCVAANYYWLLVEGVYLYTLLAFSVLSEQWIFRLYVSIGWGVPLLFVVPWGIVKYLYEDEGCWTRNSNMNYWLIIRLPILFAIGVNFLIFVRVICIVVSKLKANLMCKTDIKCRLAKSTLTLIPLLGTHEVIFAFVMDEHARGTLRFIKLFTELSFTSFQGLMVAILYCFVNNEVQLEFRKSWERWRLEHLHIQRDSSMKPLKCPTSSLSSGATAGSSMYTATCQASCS
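HEK293 cells stably co-expressing a cAMP-responsive luciferase reporter and constitutively active GLP-1R were seeded, incubated 12 h, then exposed to compounds for 24 h at 37 C. Luminescence was read 12 min after detection reagent; inverse agonists lower signal.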
PTHR1 agonist: agonists of human PTHR1 parathyroid hormone receptor; Q03431; HEK293 GP2 PTHR1 cells, GloSensor cAMP luminescence, 1 h; Potency, µM (titrated, usually from 115 µM), hits mostly activators; 410,000 tested, 0.075% active; AID 743266; note: nearly all actives have a fitted effect of over 55% in size
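HEK-293-derived GP2 cells expressing PTHR1 and a GloSensor cAMP reporter, 3,000/well, plated overnight, given luciferin plus IBMX (each 0.5 mM as added) for 1 h at 37 °C, then compound for 1 h at 37 °C. Luminescence was read after 15 min at room temperature.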
HEK293 tox: cytotoxicity in counter-screen for GLP-1R inverse agonists. HEK293 cAMP-luciferase reporter cells, luminescence, 24 h. Potency, µM (doses to about 38.3 µM), usual class: inhibitors. 410,000 tested, 0.13% active. AID 624418;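 note: loss of luciferase light is scored as toxicity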
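Step one: seed cells (200 cells/uL, DMEM with 10% Nu serum, 1% pen-strep). Step two: 12-hour incubation at 37 deg C. Step three: pin 23 nL compound, incubate 24 hr. Step four: add luciferase reagent, read luminescence 12 min later.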
GLP1R ag: activates the human GLP-1 receptor; 380,000 tested, 0.007% active; P43220; HEK293 GLP-1R CRE-luciferase, luminescence, 4-6 h; cells express a hypersensitive GLP-1R form; Potency, µM (highest dose often 45.6 µM), actives largely listed as activators
Hits are given with their value; 0 = inactive; ? = inconclusive; - = no result given. A selection: hits, their analogues and other compounds. The true share with any hit is near 1.7%. Calls come from the whole dose curve; as a rule, active = well fitted curve in the direction sought with a large enough effect; inconclusive = small, poorly fitted or top-dose-only effect, or another doubt; inactive = no such curve, though single readings can be large; an effect the other way counts as inactive or inconclusive.

SMILES	GLP1R inv ag	PTHR1 agonist	HEK293 tox	GLP1R ag
CSC(=Nc1ccccc1)N=C(SCc1ccccc1)N(C)C	3.5µM	0	5.6µM	0
COc1ccc(CCNc2nc(SCc3ccccc3Cl)nc3ccccc23)cc1OC	0	0	0	-
Cc1cnc(=O)[nH]c1SCC(=O)Nc1cc(C(F)(F)F)ccc1Cl	0	0	0	0
CN(c1ccccc1)c1ccc(/C=C(/CCC(=O)O)c2nc3ccccc3s2)cc1[N+](=O)[O-]	11µM	0	0	0
S=C(Nc1ccc(Oc2ccccc2)cc1)NC1CCCCC1	?	0	0	0
Fc1ccc(-c2cn3cc(Cc4ccccc4)sc3n2)cc1	?	0	0	-
COc1ccc(-c2nc3c(c(SCC(=O)Nc4ccccc4F)n2)Cc2cc(C)ccc2O3)cc1	0	0	0	-
CCN(CC)C(=O)Cn1c(=O)n(Cc2ccc(C(=O)NCCc3ccc(OC)c(OC)c3)cc2)c(=O)c2ccccc21	0	0	0	0
Oc1ccc(NC(=S)N=Nc2c(O)[nH]c3ccccc23)cc1	0	0	?	0
CCCCn1c(N)c(N(CCOC)C(=O)CN(C)CC(=O)Nc2ccc(Cl)c(Cl)c2)c(=O)[nH]c1=O	?	50µM	0	0
CC[C@@]12C(=O)N(c3cccc(Br)c3)C(=O)N1[C@H](c1ccc(F)cc1)[C@@H]1C(=O)N(C3CCCCC3)C(=O)[C@@H]12	8.9µM	0	0	0
O=C(Nc1c(-c2ccccc2)nc2ccccn12)c1ccc(Br)cc1	11µM	0	0	0
Cc1ccc(-c2nc(-c3cc4c([nH]c3=O)CC(C)(C)CC4=O)sc2C)cc1	0	0	0	-
COC(CNC(=O)C1CCCN1C(=O)OCc1ccccc1)OC (stereo not given)	0	0	0	0
COc1ccc(C(=O)Nc2nc3ccccc3[nH]2)cc1	?	0	?	0
COc1ccc(C(=O)c2cn(CC(=O)Nc3ccc4c(c3)OCO4)c3ccc(OC)cc3c2=O)cc1	0	0	0	-
CO[C@@H]1[C@@H]([C@H](C)[C@@H]2O[C@@]3(CC[C@@](C)([C@H]4CC[C@@](C)([C@H]5O[C@H]([C@H]6O[C@](C)(O)[C@H](C)C[C@@H]6C)C[C@H]5O[C@H]5C[C@@H](OC)[C@H](OC)[C@@H](C)O5)O4)O3)C[C@@H](O)[C@@H]2C)O[C@@](O)(CC(=O)O)[C@H](C)[C@H]1OC	-	-	-	0
Clc1ccc(Cn2c(/C=C/c3ccco3)nc3ccccc32)cc1	?	0	0	0
CC1=C(C(=O)N2CCCCC2)C(c2ccc(Cl)cc2)n2c(nc3ccccc32)N1 (stereo not given)	0	0	0	0
Cc1ccc(NC(=O)CN(C)C(=O)Cc2ccc(Cl)c(Cl)c2)cc1	7.94µM	0	0	0
Cc1cc(C(=O)NCCN2CCN(c3cccc(Cl)c3)CC2)n(-c2ccccc2)n1	6.3µM	0	0	0
COc1ccc(CCNc2oc(COc3ccccc3)nc2C#N)cc1	?	0	0	0
Cc1ccccc1NS(=O)(=O)c1ccc2[nH]cc(C(=O)NC3CCCCC3)c(=O)c2c1	10µM	0	0	-
COc1cc(Cl)c(NS(=O)(=O)c2ccc(-c3coc(C)n3)cc2)c(OC)c1	?	0	0	0
O=C(Nc1ccc(F)c(Cl)c1)Nc1csc2ccccc12	?	0	?	0
SMILES	GLP1R inv ag	PTHR1 agonist	HEK293 tox	GLP1R ag
Cc1cc(C)c(S(=O)(=O)Nc2ccc(-c3ccc(N4CCC(C)CC4)nn3)cc2)cc1C	?	0	0	-
CC(C(=O)NCc1ccc(Cl)cc1)n1ccc2cc(S(=O)(=O)N3CCCCCC3)ccc21 (stereo not given)	?	0	0	-
CCN(CC)CCCNC(=O)C(C)Sc1nc(-c2ccccc2)cc(C(F)(F)F)n1 (stereo not given)	2.8µM	0	0	0
CCCC(=O)Nc1ccc(C(=O)Nc2cc(C(F)(F)F)ccc2Cl)cc1	6.31µM	0	?	0
CCc1c(-c2ccccc2)nc2ccccc2c1C(=O)NCCc1ccccc1	?	0	0	-
O=C(Nc1ccc(F)cc1F)Nc1csc2ccccc12	10µM	0	0	0
CCN(CC)CCNC(=O)c1ccc2c(c1NCCO)C(=O)c1ccccc1C2=O	?	0	5.01µM	0
COc1cc2c3c(cccc3c1)C(=O)N(CCN1CCCC1)C2=O	4.5µM	0	0	0
CCC1CCCCN1C(=O)CSc1nnc(-c2c[nH]c3ccccc23)o1 (stereo not given)	11µM	0	0	0
O=C(Nc1ccc2oc(-c3cccnc3)nc2c1)c1ccc(-c2cccc(OC(F)(F)F)c2)o1	0	0	0	-
COc1ccc(C(=O)N/N=C/c2ccccc2OC(=O)c2ccccc2)cc1	10µM	0	0	?
CCN(CC)c1ccc(/C=N/N(c2ccccc2)c2ccccc2)c(O)c1	6.3µM	0	0	0
COc1cccc(NC(=O)NCCc2ccc(Cl)cc2)c1	10µM	0	0	0
Cc1cccc(C(=O)Nc2c(C(=O)N3CCN(c4ccc(F)cc4)CC3)oc3ccccc23)c1	?	0	0	0
Cc1cc(C)c(-c2csc(NC(=O)c3cc([N+](=O)[O-])ccc3N3CCOCC3)n2)c(C)c1	8.9µM	0	0	0
CCC(Sc1nnc(C)n2c1cc1occc12)C(=O)Nc1ccccc1OC (stereo not given)	0	0	0	-
COC(=O)c1cn(NC(=O)C2CCC(C)CC2)c(=O)c2ccccc12 (stereo not given)	0	0	0	0
CCOc1ccc(N(CC)S(=O)(=O)N2CCCC(C(=O)NCc3ccccc3Cl)C2)cc1 (stereo not given)	?	0	0	-
Cc1cccc(OCc2nnc(SCCC(=O)O)n2-c2ccccc2)c1	0	0	0	0
OC1(c2ccccc2)CC(c2ccccc2)c2ccccc2O1 (stereo not given)	11.2µM	0	?	0
CC(=O)C1=C(O)C(=O)N(c2cc(C(C)(C)C)on2)C1c1ccc(Br)cc1 (stereo not given)	8.9µM	0	0	0
CCN(CCCNC(=O)CSc1cc(=O)n(C)c2cc(Cl)ccc12)c1ccccc1	0	0	0	-
Cc1ccc(-c2c3c(=O)n(C)c(=O)n(C)c3c3n2-c2ccccc2NC3c2ccc(C)cc2O)cc1 (stereo not given)	10µM	0	0	-
CCc1ccc(-n2c(N3CCN(c4cccc(Cl)c4)CC3)nc3ccccc3c2=O)cc1	?	0	0	-
CCOC(=O)C1(CCCc2ccccc2)CCN(C(=O)Cc2nonc2C)CC1	11.2µM	0	0	0
SMILES	GLP1R inv ag	PTHR1 agonist	HEK293 tox	GLP1R ag
Nc1nc(N=Nc2ccc(O)cc2)cc(=O)[nH]1	0	0	10µM	0
CC(=O)O[C@H]1C[C@@H]2CC[C@@H]3[C@H](CC[C@]4(C)[C@H](OC(C)=O)[C@@H](N5CC[N+](C)(C)CC5)C[C@@H]34)[C@@]2(C)C[C@@H]1N1CC[N+](C)(C)CC1	-	-	-	0
Cc1ccc2nc(-c3ccc(NC(=O)CNC4CC4)cc3)sc2c1	13µM	0	0	0
O=S(=O)(Nc1cccc(-c2ccc(N3CCCCCC3)nn2)c1)c1ccccc1Cl	5µM	0	0	0
O=[N+]([O-])c1cccc(C=NN=C2c3ccccc3-c3ccccc32)c1	0	0	0	0
C#CC1(OC(C)=O)CCC2C3CCC4=CC(OC(C)=O)CCC4C3CCC21C (stereo not given)	-	-	-	0
O=C(Nc1ccccc1)N(Cc1ccc(Cl)cc1)CC(O)C(F)(F)F (stereo not given)	10µM	0	0	0
O=C(NNc1ccc([N+](=O)[O-])cc1)c1ccco1	?	0	?	0
C=CCC[C@H](Cc1ccc(F)cc1)C(=O)OC[C@@H](Cc1c[nH]c2ccccc12)NC(=O)[C@H](CC=C)CC(=O)N(CCO)Cc1ccccc1	2.82µM	0	?	0

Assay outcomes: PubChem, National Center for Advancing Translational Sciences (NCATS)
